For 8 compounds, Potency and outcome results are on record in PubChem BioAssay (Tox21).

A short description of assay [1]: qHTS assay to identify small molecule antagonists of the sonic hedgehog signaling (Shh) pathway (AID 1259369). Note: nearly all actives have a fitted effect of over 45% in size. Note: potency is the fitted concentration of half-maximal effect. In short, it runs like this:
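Conditioned medium drives Shh signalling in 3T3Gli1-Luc cells; compounds in DMSO co-applied, 24hr at 37 C, then luciferase luminescence.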

In assay [2] the target is Estrogen receptor beta (Homo sapiens) (UniProt Q92731). Briefly: qHTS assay to identify small molecule agonists of the estrogen receptor beta (ER-beta) signaling pathway (AID 1259377; active = well fitted activation curve with a large enough effect in the signal ratio in the repeat runs, not every such curve was filed as active; the % refers to the signal ratio). In short, it runs like this:
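HEK293T ER-beta-UAS-bla; 2% charcoal-stripped FBS; cells pre-incubated 6 hr, compound 16 hr, 37C/5% CO2; LiveBLAzer B/G FRET substrate 2 h RT; fluorescence intensity read.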
In general terms: qHTS replaces the single test concentration by a dilution series.

Assay [3] has the same target. The assay is described as follows: qHTS assay to identify small molecule antagonists of the estrogen receptor beta (ER-beta) signaling pathway (AID 1259378; active = well fitted inhibition curve with a large enough effect in the signal ratio in the repeat runs, not every such curve was filed as active; the % refers to the signal ratio). The procedure, abridged:
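Antagonist mode: compounds added to beta-lactamase reporter HEK293T ER-beta-UAS cells stimulated with E2 (1nM final), 16 hr at 37C. LiveBLAzer B/G FRET substrate, 2 hours room temperature, fluorescence read-out.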

A short description of assay [4]: qHTS assay to identify small molecule agonists of the androgen receptor (AR) signaling pathway in the presence of an antagonist - cell viability counter screen (AID 1259379; active = well fitted curve in the direction sought with a large enough effect in the repeat runs; an effect the other way counts as inactive or inconclusive; note: nearly all actives have a fitted effect of over 25% in size; note: potency is the fitted concentration of half-maximal effect). The procedure, abridged: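 A CellTiter-Fluor read-out measured viability of MDA-kb2 reporter cells (MMTV promoter with AR and GR response elements). Treatment: nilutamide 3.0uM final with compounds at 15 concentrations, 16 hr, 37C, 0% CO2.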

A short description of assay [5]: qHTS assay to identify small molecule agonists of the estrogen receptor beta (ER-beta) signaling pathway - cell viability counter screen (AID 1259380; active = well fitted curve in the direction sought with a large enough effect in the repeat runs; an effect the other way counts as inactive or inconclusive; note: nearly all actives have a fitted effect of over 30% in size; note: potency is the fitted concentration of half-maximal effect). In short, it runs like this:
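Cells used were ER-beta-UAS-bla HEK293T in medium with 2% charcoal-stripped FBS. They were treated for 16 hr at 37C. Viability came from CellTiter-Glo luminescence.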

The nature of assay [6]: qHTS assay to identify small molecule agonists or antagonists of the thyroid stimulating hormone receptor (TSHR) signaling pathway - wild type cell line counter screen (AID 1259384). The procedure, abridged:
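Counter screen in untransfected Hek293: compounds (15-point titration, triplicate) plus phosphodiesterase inhibitor Ro20-1724 added after 18 h plating; 30 min RT. Intracellular cAMP via competitive d2/cryptate immunoassay, 1 h incubation.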

The target in assay [7] is Thyrotropin receptor (Homo sapiens) (UniProt P16473). The assay is described as follows: qHTS assay to identify small molecule antagonists of the thyroid stimulating hormone receptor (TSHR) signaling pathway (AID 1259385). Note: nearly all actives have a fitted effect of over 20% in size. The procedure, abridged: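 Antagonist mode: compound-treated TSHR-expressing HEK293 cells were stimulated with 1.5 ng/mL TSH (final) in presence of Ro20-1724 for 30 min at RT. HTRF cAMP detection after 1 h; each compound tested at 15 concentrations, triplicate.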

Assay [8] deals with Progesterone receptor (Homo sapiens) (UniProt P06401). The assay is described as follows: qHTS assay to identify small molecule agonists of the progesterone receptor (PR) signaling pathway (AID 1346784). Note: nearly all actives have a fitted effect of over 30% in size. The procedure, abridged: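 Beta-lactamase reporter read-out: after 16 hr compound treatment at 37C and a further 2 hr at room temperature with LiveBLAzer B/G FRET substrate, fluorescence was measured in PR-UAS-bla HEK 293T cells grown in 2% charcoal-stripped serum.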

The target is the same in assay [9]. The assay is described as follows: qHTS assay to identify small molecule antagonists of the progesterone receptor (PR) signaling pathway (AID 1346795; active = well fitted inhibition curve with a large enough effect in the signal ratio in the repeat runs, not every such curve was filed as active; the % refers to the signal ratio). The procedure, abridged:
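Read-out is fluorescence from the LiveBLAzer B/G FRET substrate, cleaved by a UAS-controlled beta-lactamase in PR-UAS-bla HEK293T cells after 16 hr exposure to compound plus 1 nM promegestone (final), followed by 2 hr at room temperature.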

Assay [10] can be described thus: qHTS assay to identify small molecule agonists of the progesterone receptor (PR) signaling pathway - cell viability counter screen (AID 1346799). Note: nearly all actives have a fitted effect of over 45% in size. Note: potency is the fitted concentration of half-maximal effect. The procedure, abridged: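 Luminescence from CellTiter-Glo, added after the beta-lactamase FRET read in the same wells, gave cytotoxicity in PR-UAS-bla HEK293T cells treated with compounds for 16 hr at 37C.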
A short description of assay [11]: qHTS assay to identify small molecule antagonists of the TGF-beta/Smad signaling pathway - cell viability counter screen (AID 1346824; active = well fitted curve in the direction sought with a large enough effect in the repeat runs; an effect the other way counts as inactive or inconclusive; note: nearly all actives have a fitted effect of over 50% in size). The procedure, abridged: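 Cytotoxicity counter-screen run in the same wells as the beta-lactamase Smad reporter read: CellTiter-Glo luminescence after 30 min at room temperature. HEK 293T SBE-bla cells had 5 hr compound exposure at 37 C with TGF-beta1 (0.25 ng/mL stock).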

Assay [12] in a line: qHTS assay to identify small molecule agonists of the TGF-beta/Smad signaling pathway - cell viability counter screen (AID 1346829; active = well fitted curve in the direction sought with a large enough effect in the repeat runs; an effect the other way counts as inactive or inconclusive; note: top concentration of the series differs between compounds; nearly all actives have a fitted effect of over 45% in size). The procedure, abridged: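 SBE-bla HEK 293T cells plated overnight, compound exposure 5 hr at 37 C. Viability read in the same wells by CellTiter-Glo luminescence after 30 min at room temperature, following the beta-lactamase read.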
Assay [13] in a line: qHTS assay to identify small molecule agonists of the TGF-beta/Smad signaling pathway (AID 1346859; active = well fitted activation curve with a large enough effect in the signal ratio in the repeat runs, not every such curve was filed as active; the % refers to the signal ratio; note: series mostly up to about 77 µM). The procedure, abridged:
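SBE-bla HEK 293T, 4,000 cells/well, plated o/n; cpd in DMSO, 5 hr, 37 C/5% CO2; B/G FRET substrate 2 hr RT; ex 405, em 460/530 nm.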

Assay [14] concerns the target Thyrotropin-releasing hormone receptor (Homo sapiens) (UniProt P34981). The assay is described as follows: qHTS assay to identify small molecule agonists of the thyrotropin-releasing hormone receptor (TRHR) signaling pathway (AID 1346891). Note: series mostly up to about 58 µM. In short, it runs like this: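 Intracellular calcium rise, read as fluorescence every second for 3 min, served as the agonist signal in dye-loaded HEK293 cells expressing TRHR; each compound ran at 15 concentrations in triplicate.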

Assay [15] has as its target Estrogen receptor (Homo sapiens) (UniProt P03372). The assay is described as follows: qHTS assay to identify small molecule agonists of the estrogen receptor alpha (ER-alpha) signaling pathway in the presence of an antagonist (AID 1259383). Note: top concentration of the series differs between compounds; nearly all actives have a fitted effect of over 15% in size. The procedure, abridged: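 Using VM7Luc4E2 cells seeded 24hr before treatment, antagonist ICI-182,780 (10.0nM final) was added, followed by compounds at 15 concentrations. Plates incubated 22hr; ONE-Glo luminescence quantified reporter activity.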

Assay [16] is described as follows: qHTS assay to identify small molecule agonists of the estrogen receptor alpha (ER-alpha) signaling pathway in the presence of an antagonist - cell viability counter screen (AID 1259386; active = well fitted curve in the direction sought with a large enough effect in the repeat runs; an effect the other way counts as inactive or inconclusive;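 note: series mostly up to about 92 µM; cells exposed to compounds for 22 h at 37 °C before the viability read; nearly all actives have a fitted effect of over 30% in size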). In short, it runs like this:
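ICI-182,780 at 10.0nM final accompanies the compound titration (15 concentrations, 22hr, 37C) on VM7Luc4E2 cells. The CellTiter-Fluor fluorescence readout runs in the same wells as the luciferase assay.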

Assay [17] is described as follows: qHTS assay to identify small molecule antagonists of the progesterone receptor (PR) signaling pathway - cell viability counter screen (AID 1346798; active = well fitted curve in the direction sought with a large enough effect in the repeat runs; an effect the other way counts as inactive or inconclusive; note: series mostly up to about 92 µM; nearly all actives have a fitted effect of over 50% in size). In short, it runs like this: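 HEK293T PR-UAS-bla, 2% charcoal-stripped FBS; 4 hr pre-plate; cpd + R5020, 16 h 37C; LiveBLAzer read first; then CellTiter-Glo 30 min RT, luminescence.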
Assay [18] concerns the target Thyrotropin-releasing hormone receptor (Homo sapiens) (UniProt P34981). Briefly: qHTS assay to identify small molecule antagonists of the thyrotropin-releasing hormone receptor (TRHR) signaling pathway (AID 1346877; active = well fitted inhibition curve with a large enough effect in the repeat runs, not every such curve was filed as active; note: series mostly up to about 51 µM). The procedure, abridged:
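Screening used HEK293 cells engineered with TRHR, with a brief 5 min room-temperature compound exposure preceding addition of TRH to 1 nM. The read-out was kinetic calcium-dye fluorescence, concentration-response from 15 doses in triplicate.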

A short description of assay [19]: qHTS assay to identify small molecule antagonists of the estrogen receptor beta (ER-beta) signaling pathway - cell viability counter screen (AID 1259382; active = well fitted curve in the direction sought with a large enough effect in the repeat runs; an effect the other way counts as inactive or inconclusive; note: series mostly up to about 92 µM; nearly all actives have a fitted effect of over 55% in size). In short, it runs like this:
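Agonist-stimulated (1nM E2) ER-beta-UAS-bla HEK293T cells are incubated with library compounds for 16 hr at 37C. Cell viability is then assessed in the reporter-assay wells by adding CellTiter-Glo and reading luminescence after 30 min.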

SMILES strings stand for the structures. Values without a mark were called inactive. Inconclusive results are not listed. Activity calls are given as the source filed them. Unless noted, calls come from the whole dose curve.

Estrogen receptor beta (Homo sapiens), sequence (Q92731 whole entry, looked up): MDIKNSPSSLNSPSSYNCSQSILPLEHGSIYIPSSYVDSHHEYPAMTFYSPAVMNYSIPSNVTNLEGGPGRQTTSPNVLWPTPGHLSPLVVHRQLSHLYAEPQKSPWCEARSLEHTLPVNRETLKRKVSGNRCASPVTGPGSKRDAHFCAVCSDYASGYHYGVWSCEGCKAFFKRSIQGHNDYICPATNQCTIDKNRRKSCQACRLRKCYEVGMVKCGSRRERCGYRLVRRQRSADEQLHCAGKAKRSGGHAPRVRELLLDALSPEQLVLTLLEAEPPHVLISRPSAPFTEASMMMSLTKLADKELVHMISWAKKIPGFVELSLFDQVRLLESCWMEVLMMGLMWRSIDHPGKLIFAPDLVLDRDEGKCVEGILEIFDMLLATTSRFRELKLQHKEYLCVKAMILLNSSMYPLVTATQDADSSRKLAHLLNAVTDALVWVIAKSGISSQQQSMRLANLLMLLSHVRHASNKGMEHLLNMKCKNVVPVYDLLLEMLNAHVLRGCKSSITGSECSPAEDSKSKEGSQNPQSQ
Estrogen receptor (Homo sapiens), sequence (P03372 whole entry, looked up): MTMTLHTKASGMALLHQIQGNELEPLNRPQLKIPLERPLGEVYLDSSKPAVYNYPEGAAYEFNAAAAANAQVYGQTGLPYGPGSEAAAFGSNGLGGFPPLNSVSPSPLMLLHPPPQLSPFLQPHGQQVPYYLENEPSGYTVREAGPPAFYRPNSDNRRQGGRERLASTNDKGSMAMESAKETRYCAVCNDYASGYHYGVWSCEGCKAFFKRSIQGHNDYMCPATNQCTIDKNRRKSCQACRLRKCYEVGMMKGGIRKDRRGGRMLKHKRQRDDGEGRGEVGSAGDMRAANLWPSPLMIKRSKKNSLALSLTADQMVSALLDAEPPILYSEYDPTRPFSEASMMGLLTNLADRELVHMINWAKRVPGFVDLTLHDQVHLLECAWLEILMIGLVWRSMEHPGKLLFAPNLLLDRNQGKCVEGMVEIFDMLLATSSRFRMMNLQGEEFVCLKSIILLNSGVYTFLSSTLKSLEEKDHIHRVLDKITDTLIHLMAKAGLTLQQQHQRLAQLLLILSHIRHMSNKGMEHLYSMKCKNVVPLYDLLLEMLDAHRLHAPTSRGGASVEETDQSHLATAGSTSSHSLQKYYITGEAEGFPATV
Thyrotropin receptor (Homo sapiens), sequence (P16473 whole entry, looked up): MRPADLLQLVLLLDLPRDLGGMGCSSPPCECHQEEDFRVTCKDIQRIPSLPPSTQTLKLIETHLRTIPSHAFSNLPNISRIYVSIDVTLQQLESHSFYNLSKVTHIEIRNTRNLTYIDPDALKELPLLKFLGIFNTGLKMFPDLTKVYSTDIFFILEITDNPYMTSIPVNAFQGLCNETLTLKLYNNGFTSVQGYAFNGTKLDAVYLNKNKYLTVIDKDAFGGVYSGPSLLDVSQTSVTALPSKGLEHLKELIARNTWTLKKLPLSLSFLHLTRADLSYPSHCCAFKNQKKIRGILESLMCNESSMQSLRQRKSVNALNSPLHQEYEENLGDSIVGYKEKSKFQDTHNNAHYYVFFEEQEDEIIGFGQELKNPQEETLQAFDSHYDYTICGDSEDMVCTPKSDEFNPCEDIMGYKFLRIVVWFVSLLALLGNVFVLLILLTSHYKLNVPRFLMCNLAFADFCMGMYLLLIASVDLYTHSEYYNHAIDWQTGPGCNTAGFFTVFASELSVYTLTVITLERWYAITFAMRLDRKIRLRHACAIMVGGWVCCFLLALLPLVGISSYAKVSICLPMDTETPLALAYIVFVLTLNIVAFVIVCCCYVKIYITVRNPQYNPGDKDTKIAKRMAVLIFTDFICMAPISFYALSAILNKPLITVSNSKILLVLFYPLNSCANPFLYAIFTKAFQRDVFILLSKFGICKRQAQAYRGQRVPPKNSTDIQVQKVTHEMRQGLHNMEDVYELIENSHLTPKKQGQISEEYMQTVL
Thyrotropin-releasing hormone receptor (Homo sapiens), sequence (P34981 whole entry, looked up): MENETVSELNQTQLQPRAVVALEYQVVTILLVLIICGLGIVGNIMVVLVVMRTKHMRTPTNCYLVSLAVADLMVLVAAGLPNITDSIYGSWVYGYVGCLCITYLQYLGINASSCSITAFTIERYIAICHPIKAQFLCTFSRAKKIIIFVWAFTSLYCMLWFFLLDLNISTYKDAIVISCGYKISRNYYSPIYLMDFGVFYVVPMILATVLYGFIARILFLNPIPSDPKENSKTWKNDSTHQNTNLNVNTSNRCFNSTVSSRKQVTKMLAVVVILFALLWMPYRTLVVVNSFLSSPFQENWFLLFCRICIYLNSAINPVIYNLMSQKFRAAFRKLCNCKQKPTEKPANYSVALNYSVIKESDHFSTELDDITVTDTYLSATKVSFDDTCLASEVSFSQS
Progesterone receptor (Homo sapiens), sequence (P06401 whole entry, looked up): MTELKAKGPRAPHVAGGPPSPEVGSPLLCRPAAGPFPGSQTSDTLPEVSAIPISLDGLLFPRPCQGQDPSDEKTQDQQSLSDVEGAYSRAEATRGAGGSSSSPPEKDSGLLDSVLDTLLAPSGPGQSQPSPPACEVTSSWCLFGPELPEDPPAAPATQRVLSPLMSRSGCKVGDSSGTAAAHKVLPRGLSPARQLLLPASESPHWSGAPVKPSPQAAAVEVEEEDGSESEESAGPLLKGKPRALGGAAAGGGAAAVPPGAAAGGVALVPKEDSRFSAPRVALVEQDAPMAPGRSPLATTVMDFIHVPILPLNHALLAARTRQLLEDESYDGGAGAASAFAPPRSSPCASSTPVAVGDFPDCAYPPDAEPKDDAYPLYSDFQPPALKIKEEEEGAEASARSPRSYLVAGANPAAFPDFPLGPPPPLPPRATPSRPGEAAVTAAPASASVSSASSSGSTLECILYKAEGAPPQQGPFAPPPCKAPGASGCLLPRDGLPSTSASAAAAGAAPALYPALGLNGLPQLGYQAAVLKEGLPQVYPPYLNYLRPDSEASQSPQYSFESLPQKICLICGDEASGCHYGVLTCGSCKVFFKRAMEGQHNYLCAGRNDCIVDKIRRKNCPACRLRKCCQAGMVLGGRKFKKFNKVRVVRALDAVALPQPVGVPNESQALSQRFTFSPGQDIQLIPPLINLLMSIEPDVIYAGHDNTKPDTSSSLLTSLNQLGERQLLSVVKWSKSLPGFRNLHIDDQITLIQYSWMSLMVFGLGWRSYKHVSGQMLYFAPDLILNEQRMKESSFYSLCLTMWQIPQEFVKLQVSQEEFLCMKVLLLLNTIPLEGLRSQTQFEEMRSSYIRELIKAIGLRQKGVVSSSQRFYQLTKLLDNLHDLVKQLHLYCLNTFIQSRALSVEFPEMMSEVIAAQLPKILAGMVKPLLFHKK

For `O=C=NC1CCC(CC2CCC(N=C=O)CC2)CC1` (stereo not drawn), the Potency was 43.3 µM (active) in assay [1], 30.6 µM (active) in assay [4], 68.6 µM (active) in [5] and 8.63 µM (active) in [10]. The Potency entry in [2], in assay [3], in assay [6], in assay [7], in assay [9] and in assay [11] was “inactive” in each case. For the same compound, the Potency result in assay [12] and in assay [14] was “inactive” throughout. The outcome in assay [8] and in assay [13] was inactive.

With `Cc1ccc(C(C)c2ccc(C)c(C)c2)cc1C`, the Potency entry in assay [1], in assay [2], in assay [3], in [4], in assay [5] and in assay [15] was “inactive” throughout. The Potency entry in [6], in [16], in assay [17], in assay [10], in assay [11] and in assay [12] was “inactive” in each case. Also, the Potency entry in [14] is “inactive”. Also, the call in [8], in assay [13] and in assay [18] was inactive.

Regarding `CCCCCCCCC(CO)CCCCCC` (stereo not drawn), the Potency result in [1], in [2], in [3], in [4], in [19] and in assay [15] was “inactive” throughout. The Potency entry in [6], in assay [7], in assay [16], in [9], in [17] and in [10] was “inactive” in each case. In addition, the Potency result in assay [11] and in assay [12] was “inactive” throughout. For the same compound, the compound was called inactive in assay [8] and in assay [13].

For the compound `CCCCCCOC(=O)CCC`, the Potency result in [1], in assay [2], in [3], in assay [4], in assay [19] and in assay [6] was “inactive” in each case. Further, the Potency result in [7], in assay [16], in assay [9], in assay [17], in assay [10] and in [11] was “inactive” in each case. Besides, the Potency result in [12] and in assay [14] was “inactive” each time. The outcome in assay [8], in assay [13] and in [18] was inactive.

For `CCCCCc1ccc(N)cc1`, the Potency entry in assay [1], in assay [2], in assay [3], in assay [4], in assay [19] and in assay [15] was “inactive” in each case. The Potency entry in [6], in assay [7], in [16], in assay [9], in assay [17] and in assay [10] was “inactive” each time. The Potency result in assay [11], in assay [12] and in [14] was “inactive” throughout. In addition, the call in assay [8], in assay [13] and in assay [18] was inactive.

With `Cc1occc1S`, the Potency entry in [1], in assay [2], in assay [3], in assay [4], in [19] and in assay [15] was “inactive” in each case. Also, the Potency entry in [6], in [7], in assay [16], in [9], in assay [10] and in assay [12] was “inactive” throughout. The Potency result in [14] was “inactive”. Besides, the compound was called inactive in assay [8] and in assay [13].

Consider `N=C(N=C(N)N)N1CCOCC1`, for which the Potency entry in assay [1], in assay [2], in [3], in [4], in assay [15] and in assay [6] was “inactive” each time. Also, the Potency result in assay [7], in assay [16], in assay [9], in [17], in assay [10] and in [11] was “inactive” in each case. Besides, the Potency result in assay [12] was “inactive”. Moreover, the result in assay [8] and in assay [13] was inactive.

For the compound `CCCc1ccccc1`, the Potency result in assay [1], in assay [2], in assay [3], in assay [5], in [19] and in assay [15] was “inactive” throughout. The Potency result in [6], in [7], in [16], in assay [17], in assay [10] and in assay [11] was “inactive” in each case. Further, the Potency entry in assay [12] and in assay [14] was “inactive” each time. In addition, the outcome in assay [8], in assay [13] and in assay [18] was inactive.
